From PubChem BioAssay (NCI)
Compounds without any hit were thinned out: in the full panel of roughly 83,000, 20% have a hit.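 Step 1: grow cells in 96-well plates. Step 2: add test compound at a single concentration. Step 3: incubate 48 h. Step 4: record percent growth.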 The source made the active and inactive calls. How the source made its calls: active means growth percent below 10; inactive means the rest.

Experiments:
Experiment in all cases: NCI-60 one-dose screen, 48 h (100 = growth as untreated, 0 = no growth, -100 = all killed)
Conditions in all cases: 10 µM unless noted
DU-145 prostate = tested on: DU-145 prostate
K-562 leukemia = tested on: K-562 leukemia
MALME-3M melanoma = tested on: MALME-3M melanoma
MDA-MB-231 breast = tested on: MDA-MB-231 breast
RXF 393 renal = tested on: RXF 393 renal
SF-268 CNS = tested on: SF-268 CNS
SF-295 CNS = tested on: SF-295 CNS
SF-539 CNS = tested on: SF-539 CNS
UACC-257 melanoma = tested on: UACC-257 melanoma
M14 melanoma = tested on: M14 melanoma
HCT-15 colon = tested on: HCT-15 colon
HT29 colon = tested on: HT29 colon
SNB-75 CNS = tested on: SNB-75 CNS
SNB-19 CNS = tested on: SNB-19 CNS
U251 CNS = tested on: U251 CNS
PC-3 prostate = tested on: PC-3 prostate
SK-MEL-5 melanoma = tested on: SK-MEL-5 melanoma
UACC-62 melanoma = tested on: UACC-62 melanoma
LOX IMVI melanoma = tested on: LOX IMVI melanoma
SK-MEL-28 melanoma = tested on: SK-MEL-28 melanoma

Measured: growth

COc1ccc(/C=N\NC(=O)c2ccc3nc(-c4ccc(Cl)cc4)[nH]c3c2)cc1
inactive: DU-145 prostate 79.3% | K-562 leukemia 31.9% | MDA-MB-231 breast 39.8% | RXF 393 renal 43.8% | SF-268 CNS 19.9% | SF-539 CNS 42.6% | UACC-257 melanoma 54.4% | M14 melanoma 26.2% | HCT-15 colon 57.5% | HT29 colon 21.9% | SNB-75 CNS 91.9% | SNB-19 CNS 24.2% | SK-MEL-5 melanoma 33.7% | UACC-62 melanoma 30.9% | SK-MEL-28 melanoma 12.5%
active: MALME-3M melanoma 6.53% | SF-295 CNS -38.9% | U251 CNS 7.96% | PC-3 prostate -4.4% | LOX IMVI melanoma 0.882%

C=C(CNCCO)[C@@H]1CC[C@]2(CO)CC[C@]3(C)[C@H](CC[C@@H]4[C@@]5(C)CCC(NCCO)C(C)(C)[C@@H]5CC[C@]43C)[C@@H]12 (stereo not given in full)
inactive: DU-145 prostate 79.2% | MALME-3M melanoma 61.8% | MDA-MB-231 breast 51.4% | RXF 393 renal 57.4% | SF-268 CNS 69.1% | SF-295 CNS 80.8% | SF-539 CNS 70.8% | UACC-257 melanoma 77.9% | M14 melanoma 14.3% | HCT-15 colon 71.6% | HT29 colon 12.7% | SNB-75 CNS 66.8% | SNB-19 CNS 83.6% | U251 CNS 31.4% | PC-3 prostate 75.2% | SK-MEL-5 melanoma 65.2% | UACC-62 melanoma 94.6% | LOX IMVI melanoma 33.3% | SK-MEL-28 melanoma 80.7%
active: K-562 leukemia 0.374%

O=C(/C=C/c1cccc([N+](=O)[O-])c1)c1ccc(Nc2nc(Nc3ccc(F)cc3)nc(Nc3ccc(Cl)cc3)n2)cc1
inactive: DU-145 prostate 106% | K-562 leukemia 70% | MALME-3M melanoma 105% | MDA-MB-231 breast 92.2% | SF-268 CNS 93.8% | SF-295 CNS 84.8% | SF-539 CNS 106% | UACC-257 melanoma 100% | M14 melanoma 92.5% | HCT-15 colon 83.9% | HT29 colon 88% | SNB-75 CNS 106% | SNB-19 CNS 100% | U251 CNS 81.1% | PC-3 prostate 88.5% | SK-MEL-5 melanoma 87.6% | UACC-62 melanoma 93.9% | LOX IMVI melanoma 84.2% | SK-MEL-28 melanoma 97.1%
active: RXF 393 renal 3.04%

Cn1nc(-c2ccc(Cl)cc2)nc2c(=O)n(C)c(=O)nc1-2
active: DU-145 prostate -97.5% | K-562 leukemia -52.7% | MALME-3M melanoma -90.1% | MDA-MB-231 breast -24.9% | RXF 393 renal -30.8% | SF-268 CNS -19.8% | SF-295 CNS -29.6% | SF-539 CNS -99.2% | UACC-257 melanoma -83.4% | M14 melanoma -91.9% | HCT-15 colon -67.5% | HT29 colon -77.3% | SNB-75 CNS -100% | SNB-19 CNS -84.5% | U251 CNS -82.6% | SK-MEL-5 melanoma -98.5% | UACC-62 melanoma -55.2% | LOX IMVI melanoma -58.6% | SK-MEL-28 melanoma -64.4%
inactive: PC-3 prostate 16.6%

CCOC(=O)c1c(Nc2nc3ccccc3s2)sc2c1CCC(=O)C2
inactive: DU-145 prostate 84.8% | K-562 leukemia 10.2% | MALME-3M melanoma 93.9% | MDA-MB-231 breast 79.4% | RXF 393 renal 83.6% | SF-268 CNS 71% | SF-295 CNS 86.3% | SF-539 CNS 46.8% | UACC-257 melanoma 92.7% | M14 melanoma 58.6% | HCT-15 colon 45.1% | HT29 colon 55.4% | SNB-75 CNS 74.8% | SNB-19 CNS 45.8% | U251 CNS 20.5% | PC-3 prostate 22.2% | SK-MEL-5 melanoma 61.2% | UACC-62 melanoma 43.1% | LOX IMVI melanoma 40.1% | SK-MEL-28 melanoma 108%

C#C[C@]1(O)CC[C@H]2[C@@H]3CC=C4c5sc(-c6cccc(C)c6)nc5CC[C@]4(C)[C@H]3CC[C@@]21C
active: K-562 leukemia 0.702%
inactive: DU-145 prostate 78.5% | MALME-3M melanoma 83% | MDA-MB-231 breast 59.8% | RXF 393 renal 11.7% | SF-268 CNS 60.8% | SF-295 CNS 58.5% | SF-539 CNS 15.9% | UACC-257 melanoma 58.5% | M14 melanoma 58.7% | HCT-15 colon 56.6% | HT29 colon 38.8% | SNB-75 CNS 13.8% | SNB-19 CNS 86.7% | U251 CNS 71.8% | PC-3 prostate 40.5% | SK-MEL-5 melanoma 82.5% | UACC-62 melanoma 77.3% | LOX IMVI melanoma 55% | SK-MEL-28 melanoma 55.9%

COc1ccc(C2=NN(C=O)C(c3ccc(Oc4nc5c(c(=O)n(C)c(=O)n5C)n4C)c(OC)c3)C2)cc1 (stereo not given)
inactive: DU-145 prostate 60.9% | K-562 leukemia 89.9% | MALME-3M melanoma 102% | MDA-MB-231 breast 77.6% | RXF 393 renal 110% | SF-268 CNS 57.8% | SF-295 CNS 75.5% | SF-539 CNS 110% | M14 melanoma 68.9% | HCT-15 colon 88.9% | HT29 colon 71.8% | SNB-75 CNS 94.1% | SNB-19 CNS 69.1% | U251 CNS 90.1% | PC-3 prostate 78.4% | SK-MEL-5 melanoma 59.8% | UACC-62 melanoma 88.5% | LOX IMVI melanoma 68.2% | SK-MEL-28 melanoma 97.8%
active: UACC-257 melanoma -10.3%

OC1CSSC1Cn1cnc2c(Nc3ccc(F)c(Cl)c3)ncnc21 (stereo not given)
inactive: DU-145 prostate 85.8% | K-562 leukemia 32.5% | MALME-3M melanoma 65.1% | MDA-MB-231 breast 84.6% | RXF 393 renal 114% | SF-268 CNS 81.8% | SF-295 CNS 106% | SF-539 CNS 93.2% | UACC-257 melanoma 82% | HCT-15 colon 92.5% | HT29 colon 83.2% | SNB-75 CNS 114% | SNB-19 CNS 90.4% | U251 CNS 84.3% | PC-3 prostate 80.5% | SK-MEL-5 melanoma 88.2% | UACC-62 melanoma 16.3% | LOX IMVI melanoma 47.9% | SK-MEL-28 melanoma 78.3%
active: M14 melanoma -65.9%
